p53null 32C tox: kills p53 null cells at the permissive temperature | actives 0.62% (n = 55,000) | AID 903 | H1299-neo p53 null cells, ATP luminescence, 24 h, 32C | Potency, µM (titrated, usually from 46.1 µM), usual class: cytotoxic; further: nearly all actives have a fitted effect of over 55% in size
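H1299-neo (p53-null) cells, 600/well, were pre-incubated overnight at 37C, then exposed to compounds at up to 46 uM for 24 hr at 32C. Viability was measured as ATP content by luminescence, and AC50 values came from Hill fits.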
FH mod: Identification of activators of human fumarate hydratase by quantitative high-throughput screening. Fumarate hydratase, mitochondrial (Homo sapiens), P07954. FH coupled MDH/diaphorase resazurin fluorescence, 15 min. Potency, µM (top dose mostly 79.9 µM), actives largely listed as inhibitors. actives 0.22% (n = 54,000). AID 1347055, 2019; further: the screen sought activators but most active calls are inhibition curves; nearly all actives have a fitted effect of over 45% in size
p53null 39C kill: selectivity test: cytotoxicity in p53 null cells, nonpermissive temperature. AID 904. H1299 p53-null (neo) cells, 39C, ATPlite viability, 24 h. Potency, µM (top dose mostly 46.1 µM), most hits filed as cytotoxic. actives 0.97% (n = 55,000); further: nearly all actives have a fitted effect of over 50% in size
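Luminescent ATP signal reported cell survival after H1299 lines (neo, p53 null; or p53 A138V) received up to 46 uM compound and 24 hr incubation at 39C.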
DRV1 agonist: GPR32 (DRV1) agonism, beta-arrestin recruitment; CHO-K1 GPR32 beta-arrestin PathHunter luminescence, 90 min; zero percent set by DMSO-only wells; O75388; actives 2.5% (n = 48,000); activation, % at 76.9 µM; AID 1346428;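 active means activation of at least 60% and not above a set upper limit, about 1 call in 100 departs from these limits; inconclusive means activation of 40% to 60%, or above that upper limit; inactive means activation under 40%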
Target sequence (O75388 whole entry, looked up): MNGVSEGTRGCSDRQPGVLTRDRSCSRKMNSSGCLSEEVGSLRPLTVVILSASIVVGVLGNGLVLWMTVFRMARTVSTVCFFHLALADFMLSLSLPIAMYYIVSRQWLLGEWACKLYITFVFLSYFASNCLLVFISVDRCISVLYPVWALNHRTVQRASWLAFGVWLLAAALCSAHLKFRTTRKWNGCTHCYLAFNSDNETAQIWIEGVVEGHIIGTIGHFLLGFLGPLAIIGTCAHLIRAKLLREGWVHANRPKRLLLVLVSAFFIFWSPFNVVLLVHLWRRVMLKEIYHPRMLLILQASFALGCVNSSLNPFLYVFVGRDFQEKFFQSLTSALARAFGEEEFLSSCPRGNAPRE
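Using DMSO wells as EC0, agonist-induced signal was taken as chemiluminescence from beta-Gal reconstituted upon beta-arrestin recruitment to GPR32 in CHO-K1 cells after 90 min compound treatment.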
Hits are given with their value; . = inactive; ? = inconclusive; / = not tested or not shown; ! = not active in a repeat; [ ] = remark or other dose. The list is not random: actives were taken first. Their share in the collection is about 2.9%. Unless noted, the call rests on the fitted dose curve; in most records, active means well fitted curve in the direction sought with a large enough effect; inconclusive means small, poorly fitted or top-dose-only effect, or another doubt; inactive means no such curve, though single readings can be large; an effect the other way counts as inactive or inconclusive.

SMILES	p53null 32C tox	FH mod	p53null 39C kill	DRV1 agonist
COc1ccc(Cn2c(SCc3ccc(C(=O)NC4CCCCC4)cc3)nc3cccnc32)cc1	.	.	.	.
CN(C)CCCN1c2ccccc2CCc2ccc(Cl)cc21	/	.	/	.
CC(=O)Nc1ccc(NC(=O)c2oc3ccc4c(c3c2C)C(=O)CC(C)(C)O4)cc1	4µM	.	3.2µM	.
Cc1ccc(CNC(=O)c2c[nH]n3c(=O)c(Cc4ccc(Cl)cc4)c(C)nc23)cc1	?	?	?	.
Cc1ccc(C)c(Nc2nn3c(=O)c4cc5c(cc4nc3s2)OCO5)c1	.	.	.	63
C/C=C1/[C@H](O[C@@H]2O[C@H](CO)[C@@H](O)[C@H](O)[C@H]2O)OC=C(C(=O)OC)[C@H]1CC(=O)OCCc1ccc(O)c(O)c1	/	.	/	/
CC(C)OCCCNC(=O)c1cc2c(-c3ccc(Cl)cc3)nn(C)c2s1	.	?	.	.
O=C(COc1ccc(Cl)cc1)NCCc1csc(-c2cccc(F)c2)n1	.	.	.	76.7
CC(C)CN(CCNC(=O)c1cc(-c2ccc(Cl)s2)nc2ccccc12)CC(C)C	.	.	.	.
COc1cc2nc(SCC(=O)Nc3ccc(F)cc3)n3nc(CCn4c(C)nc5ccccc54)nc3c2cc1OC	.	.	20µM	.
CCCOc1ccc(CC2C(=O)Nc3ccc(Br)cc32)cc1 (stereo unspecified)	?	?	.	77.9
CC(C)(C)c1ccc2c(c1)CC[C@H]2NC(=O)Nc1cccc2[nH]ncc12	/	.	/	/
C=C(C)[C@H]1C[C@@H](O)C(=C)CC[C@@H](O)C(=C)[C@@H](O)C1	/	.	/	/
COc1cccc(NCCC2(c3ccccc3)CC(C)(C)OC(C)(C)C2)c1	/	.	/	/
O=C(O)/C=C/c1cc2c(cc1O[C@@H]1O[C@H](CO)[C@@H](O)[C@H](O)[C@H]1O)OCO2	/	.	/	/
COc1ccc(Cl)cc1NC(=O)c1cc2c(=O)n3ccccc3nc2s1	.	.	12.6µM	.
C[C@](N)(Cc1ccc(O)c(O)c1)C(=O)O	/	?	/	.
CC(=O)c1ccc(NC(=O)/C=C/c2ccc(C)o2)cc1	13µM	/	?	.
C=C(C(=O)OC[C@H]1O[C@@H](OC(=O)/C=C/c2ccccc2)[C@H](O)[C@@H](O)[C@@H]1O)C(O)CO (stereo partly specified)	/	.	/	/
CN(C)CCCNc1c2ccccc2nc2c1[nH]c1ccccc12	/	.	/	/
CC(=O)Nc1ccc(S(=O)(=O)NCc2cccn2Cc2cccc(C)c2)cc1	.	.	.	88
CCOC(=O)c1ccc(NC(=O)c2oc3ccc4c(c3c2C)C(=O)CC(C)(CC)O4)cc1 (stereo unspecified)	?	.	3.2µM	.
O=C(COc1ccc(F)cc1)OCc1cc(=O)n2nc(C3CC3)sc2n1	.	.	.	96.8
CCNC(=O)Nc1ncc(-c2cc(-c3c(C)cc(OC)cc3C)nc(-c3cnccn3)n2)s1	/	.	/	/
CCN(CC)CCCNC(=O)c1ccc(Cn2c(SCc3ccccc3)nc3cccnc32)cc1	?	.	?	.
SMILES	p53null 32C tox	FH mod	p53null 39C kill	DRV1 agonist
N#C/C(=C\c1ccc(O)c(O)c1)C(=O)NCCc1ccccc1	/	32µM	/	.
CC(C)(O)/C=C/C(=O)[C@](C)(O)[C@H]1[C@H](O)C[C@@]2(C)[C@@H]3CC=C4[C@@H](C[C@H](O[C@@H]5O[C@H](CO)[C@@H](O)[C@H](O)[C@H]5O)C(=O)C4(C)C)[C@]3(C)C(=O)C[C@]12C	/	.	/	/
C[C@@H]1C[C@@H](O)[C@@]23CO[C@]2(CO)CCC[C@@H]3[C@@]12C[C@@H](c1ccoc1)OC2=O	/	.	/	/
CC1(C)CC[C@]2(C(=O)O[C@@H]3O[C@H](CO)[C@@H](O)[C@H](O)[C@H]3O)CC[C@]3(C)C(=CCC4[C@@]5(C)C[C@@H](O)[C@H](O)[C@](C)(C=O)C5CC[C@]43C)[C@@H]2[C@@H]1O (stereo partly specified)	/	.	/	/
Cc1ccc(NC(=O)CSc2nc(C)c(Cc3ccccc3)c(=O)[nH]2)cc1	.	.	.	62.7
NC(=O)NCCCC(NC(=O)Cc1ccccc1)C(=O)O (stereo unspecified)	/	.	/	/
OCCN(CCO)c1nc(N2CCCCC2)c2nc(N(CCO)CCO)nc(N3CCCCC3)c2n1	/	.	/	108!
CCN1CCOC(=O)C1CC(=O)Nc1ccc(Br)cc1 (stereo unspecified)	/	.	/	74
COc1cc(CNCCSc2nnnn2C)ccc1OCc1ccccc1C	.	.	.	73.5
COc1ccc(CC(=O)NCCc2csc(-c3cccc(F)c3)n2)cc1OC	.	.	?	.
COc1cccc(CNC(=O)Cn2nc(-c3ccc(C)cc3)ccc2=O)c1	.	.	.	.
CC(=O)NCCc1nc2ccccc2n1CCCCOc1ccc(Cl)cc1	.	.	.	76
CC(O)C(=O)/C=C/C=C/C(=O)OC1C=C2COC(=O)C2(O)C2(C)CCCC(C)(C)C12 (stereo unspecified)	/	.	/	/
COC(=O)CCC(=O)OC[C@]1(C)CCC[C@@]2(C)C3CC[C@]4(C)C=CC3(CCC12)C4 (stereo partly specified)	/	.	/	/
COc1ccc(S(=O)(=O)Nc2cccc(-c3ccc(N4CCCC4)nn3)c2)cc1OC	.	/	.	.
COc1ccc(CC(=O)NCCc2sc(-c3ccc(Cl)cc3)nc2C)cc1OC	.	.	.	91.5
Cc1cccc(N(C)c2nc3ccc(C)cc3n3cnnc23)c1	.	.	.	66.1
Cc1ccc(-c2nc3sc(CCNC(=O)c4ccco4)c(C)n3n2)cc1	.	.	?	64.9
CCc1ccccc1-n1nnc(-c2nsc(NC(=O)c3ccc(C)c(C)c3)n2)c1C	.	.	.	72
COc1ccc(CC2C(=O)Nc3ccc(Br)cc32)cc1OC (stereo unspecified)	.	.	.	.
COc1ccc(NC(=O)CSc2ccc(-c3cccs3)nn2)cc1	.	.	.	112
CCCC(O)c1nc2ccccc2n1CCCCOc1ccc(OC)cc1 (stereo unspecified)	.	.	.	91
Cc1cccc(CNC(=O)CN2C(=O)CCn3nc(-c4cn(C)c5ccccc45)cc32)c1	.	.	.	107.3
Cc1nn2c(=O)cc(COC(=O)c3cccc(NC(=O)c4ccc(C(C)(C)C)cc4)c3)nc2s1	3.2µM	.	1.3µM	.
Cc1ccc(-n2nnc(-c3nsc(NC(=O)c4ccc(C)c(C)c4)n3)c2C)cc1	.	.	.	.
SMILES	p53null 32C tox	FH mod	p53null 39C kill	DRV1 agonist
CCCCN(C)CCCNC(=O)C1CCN(c2nc3ccc(CC)cc3s2)CC1	?	.	12.6µM	.
O=C(COc1ccc2oc3c(c2c1)CCCC3)Nc1ccc(Cl)cc1	.	.	.	74.5
CO[C@H]1O[C@@H]2O[C@]3(C)CC[C@H]4[C@H](C)CC[C@@H]([C@H]1C)[C@@]24OO3	/	.	/	/
Cc1ccc(NC(=O)C(=O)NCC2(c3ccccc3)CCCC2)cc1Cl	.	.	.	.
COc1ccc(S(=O)(=O)NCc2cccn2Cc2cccc(C)c2)cc1OC	.	?	.	.
Oc1cccc(Nc2nc(-c3ccccc3)nc3ccccc23)c1	.	?	.	61

High-throughput results as filed in PubChem BioAssay.
